Laboratory results reported in PubChem BioAssay (NCATS).
Inconclusive results are not listed. Where a call stands in place of a potency, no number is given. Unmarked numbers belong to inactive results. Activity calls are given as the source filed them. The call rests on the fitted dose curve; in most records, active means well fitted cell-killing curve with a large enough effect; inconclusive means small, poorly fitted or top-dose-only effect, or effect the other way; inactive means flat fitted curve, though single readings scatter.

Tests used:
Assay in all cases: Primary qHTS to identify gynecologic anti-cancer compounds using libraries of approved drugs and bioactive compounds (AID 1345084); further: nearly all actives have a fitted effect of over 55% in size
Settings in all cases: Gynecologic cancer cell panel viability, ATPlite luminescence, 48 h; series mostly up to 57.5 µM
SKOV3 = tested on: SKOV3
How it was run: (§1)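 Cytotoxicity screen measuring ATP content by luciferase luminescence. Each compound is applied at five concentrations for 48 h at 37 C with 5% CO2.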

Tov-21-G = tested on: Tov-21-G
How it was run: as §1

Tov112D = tested on: Tov112D
How it was run: as §1
Potency means the concentration at half of the fitted maximal effect.

| SMILES | Potency (SKOV3) | Potency (Tov-21-G) | Potency (Tov112D) | activity change, negative = cytotoxicity (SKOV3) | activity change, negative = cytotoxicity (Tov-21-G) | activity change, negative = cytotoxicity (Tov112D) |
| --- | --- | --- | --- | --- | --- | --- |
| C=CCc1ccc(OC(C)Cc2ccc(OC)c(OC)c2)c(OC)c1 (stereo unspecified) | inactive | inactive | inactive |  |  |  |
| C[C@@H](NC(=O)c1ccc(C#Cc2cccc(F)c2)cn1)C(C)(C)O | inactive | inactive | inactive |  |  |  |
| CC#CCn1c(N2CCCC(N)C2)nc2c1c(=O)n(Cc1nc(C)c3ccccc3n1)c(=O)n2C (stereo unspecified) | inactive | inactive | inactive |  |  |  |
| O=C(Nc1ccn(Cc2ccc(O)cc2C(F)(F)F)n1)c1c(F)cccc1F | inactive | inactive | inactive |  |  |  |
| CCCCc1ccc(NS(=O)(=O)c2ccc(F)cc2)cc1 | inactive | inactive | inactive |  |  |  |
| COc1ccc([C@H]2Cc3cccc(O)c3C(=O)O2)cc1OC | inactive | inactive | inactive |  |  |  |
| O=C(NCCN1CCC(n2c(=O)[nH]c3ccccc32)CC1)c1ccc2ccccc2c1 | inactive | inactive | inactive |  |  |  |
| C=C1[C@H]2CC[C@H](C(=O)O)[C@@]23CC[C@H](C3)C1(C)C | inactive | inactive | inactive |  |  |  |
| CO[C@H]1O[C@@H]2O[C@@]3(C)CCC4[C@H](C)CCC([C@H]1C)[C@]42OO3 (stereo partly specified) | inactive | inactive | inactive |  |  |  |
| COc1cc2nc(N3CCN(C(=O)COc4c(OC)cccc4C(C)C)CC3)nc(N)c2cc1OC | inactive | inactive | inactive |  |  |  |
| O=C(Cc1c(F)cccc1F)Nc1cc(OCc2ccc(Cl)cc2)ccn1 | inactive | inactive | inactive |  |  |  |
| O=C(O)CCc1nccc2c1[nH]c1ccccc12 | inactive | inactive | inactive |  |  |  |
| Cc1nc2c(C(F)(F)F)cccc2nc1-c1ccc(-c2cccc(S(C)(=O)=O)c2)cc1 | inactive | inactive | inactive |  |  |  |
| CC(C)/C=C1\NC(=O)C(C(C)C)n2c1nc1ccccc1c2=O (stereo unspecified) | inactive | inactive | inactive |  |  |  |
| COC1CCN(C(=O)c2cc(Cc3n[nH]c(=O)c4ccccc34)ccc2F)CC1 | inactive | inactive | inactive |  |  |  |
| Cc1cc(F)ccc1-c1nc(NCCN=C(N)NC#N)nc2c1ccc(=O)n2-c1c(F)cccc1F | inactive | inactive | inactive |  |  |  |
| Cc1nnc(-c2ccc(-c3ccc(C(=O)Nc4ccc(O)c(N5CCN(C)CC5)c4)cc3)c(C)c2)o1 | inactive | inactive | inactive |  |  |  |
| C/C=C(\C)C(=O)OC1C(C)C2(O)C(C=C(CO)CC3(O)C(=O)C(C)=CC32)C2C(C)(C)C12OC(C)=O (stereo unspecified) | inactive | inactive | inactive |  |  |  |
| COc1cc(N(C)CCN(C)C)c(N)cc1Nc1nccc(-c2cn(C)c3ccccc23)n1 | inactive | inactive | inactive |  |  |  |

| SMILES | Potency (SKOV3) | Potency (Tov-21-G) | Potency (Tov112D) | activity change, negative = cytotoxicity (SKOV3) | activity change, negative = cytotoxicity (Tov-21-G) | activity change, negative = cytotoxicity (Tov112D) |
| --- | --- | --- | --- | --- | --- | --- |
| COc1ccccc1OCCN1CC(COc2cccc3[nH]c4ccccc4c23)OCC1=O (stereo unspecified) | inactive | inactive | inactive |  |  |  |
| CC(F)(F)CN1CCOc2c(nn(-c3ccccc3Cl)c2-c2ccc(Cl)cc2)C1=O | inactive | inactive | inactive |  |  |  |
| O=C(Nc1cc(C(F)(F)F)cc(C(F)(F)F)c1)c1cnc(Cl)nc1C(F)(F)F | inactive | inactive | inactive |  |  |  |
| CN(C)C(=O)C(=O)c1cn(C)c2cc(Cl)c(C(=O)N3CCC(Cc4ccc(F)cc4)CC3)cc12 | inactive | inactive | inactive |  |  |  |
| Cc1cc2c(N3CCCC3)nc(N3CCCC3)nc2n1C | inactive | inactive | inactive |  |  |  |
| CC(C)(Cc1ccccc1)NCC(O)c1ccc(O)c(NS(C)(=O)=O)c1 (stereo unspecified) | inactive | inactive | inactive |  |  |  |
| C=C1C(OC2OC(CO)C(O)C(O)C2O)CC2C(C)(C)C(O)CCC2(C)C1CC/C(C)=C\COC(=O)CC(=O)O (stereo unspecified) | inactive | inactive | inactive |  |  |  |
| Cn1nc(-c2ccc(C(F)(F)F)cc2)nc2c(=O)n(C)c(=O)nc1-2 | 17.8 µM (active) | 12.6 µM (active) | 7.94 µM (active) |  |  |  |
| COc1cc(CN(CCN)C(=O)c2cccs2)ccc1OCc1ccccc1 | inactive | inactive | inactive |  |  |  |
| Cc1cc(-c2ncc(-c3cccnc3)cc2/C=C/c2ccccc2)cnc1-c1cccnc1 | inactive | inactive | inactive |  |  |  |
| CN(C)c1ccnc2sc3c(=O)n(N4CCCCCC4)cnc3c12 | inactive | inactive | inactive |  |  |  |
| C[C@H]1CC[C@@]2(OC1)O[C@H]1CC3[C@@H]4CC[C@@H]5C[C@@H](O[C@@H]6O[C@H](CO)[C@@H](O[C@@H]7O[C@@H](C)[C@H](O)[C@@H](O)[C@H]7O)[C@H](O)[C@H]6O[C@@H]6O[C@H](CO)[C@@H](O)[C@H](O)[C@H]6O)CC[C@]5(C)C4CC[C@]3(C)[C@H]1[C@@H]2C (stereo partly specified) |  |  |  | -15.8% [at 11.6 µM] | -2.16% [at 11.6 µM] | -1.68% [at 11.6 µM] |
| CC[C@H](C)/C=C(C)/C=C/C1=CC2=C(Cl)C(=O)[C@](C)(O)[C@H](OC(C)=O)[C@H]2CO1 | inactive | inactive | inactive |  |  |  |
| C=C1C(=O)O[C@@H]2C=C(COC(C)=O)CC/C=C(\CO)CC[C@@H]12 | inactive | inactive | inactive |  |  |  |
| O=C(O)c1cccc(-c2ccc(-c3cn(C(=O)N4CCCCC4Cc4ccccc4)nn3)cc2)c1 (stereo unspecified) | inactive | inactive | inactive |  |  |  |
| CC(C)(C)c1ccc(C(=O)Nc2cc(Cl)c(Br)cc2C(=O)O)cc1 | inactive | inactive | inactive |  |  |  |
| CC(=O)OC1CC(C)C2(CCC3(CC(=O)OC3O)O2)C2(C)CCCC(C)(C)C12 (stereo unspecified) | inactive | inactive | inactive |  |  |  |
| COc1cc2c(cc1O)C1(Cc3ccc4c(c3C1O)OCO4)[N+](C)([O-])CC2 (stereo unspecified) | inactive | inactive | inactive |  |  |  |
| C=C1/C(=C/C=C2\CCC[C@@]3(C)C2CCC3[C@H](C)/C=C/[C@@H](O)C2CC2)C[C@@H](O)C[C@@H]1O (stereo partly specified) | inactive | inactive | inactive |  |  |  |

| SMILES | Potency (SKOV3) | Potency (Tov-21-G) | Potency (Tov112D) | activity change, negative = cytotoxicity (SKOV3) | activity change, negative = cytotoxicity (Tov-21-G) | activity change, negative = cytotoxicity (Tov112D) |
| --- | --- | --- | --- | --- | --- | --- |
| CCCc1ccc(OCC(=O)N(Cc2nc(-c3cccnc3)no2)C(C)C)cc1 | inactive | inactive | inactive |  |  |  |
| CC(=O)OC[C@]12[C@H](OC(C)=O)C(=O)[C@@H]3[C@@H](O)[C@@]14O[C@@]3(C)COC(=O)c1cccnc1[C@@H](C)[C@H](C)C(=O)O[C@@H]([C@H](O)[C@@H]2OC(C)=O)[C@]4(C)O | inactive | inactive | inactive |  |  |  |
| OC1CCC(Nc2nc(-c3ccccc3)nc3[nH]ccc23)CC1 (stereo unspecified) | inactive | inactive | inactive |  |  |  |
| C/C(=C\CO[C@@H]1O[C@H](CO[C@H]2OC[C@](O)(CO)[C@H]2O)[C@@H](O)[C@H](O)[C@H]1O)C(C)(C)O | inactive | inactive | inactive |  |  |  |
| CC(=O)O[C@@H]1C[C@]2(C)[C@@]3(CCC4[C@@]5(C)CC[C@H](O[C@@H]6O[C@H](C(=O)O)[C@@H](O)[C@H](OC7OC(CO)C(O)C(O)[C@H]7O[C@@H]7O[C@@H](C)[C@H](O)[C@@H](O)[C@H]7O[C@@H]7OC[C@](O)(CO)[C@H]7O)[C@H]6OC6OC(CO)C(O)C(O)C6O)C(C)(C)C5CC[C@]42C)OC[C@@]12CCC(C)(C)CC23 (stereo partly specified) |  |  |  | 27.9% [at 6.55 µM] | -2.25% [at 6.55 µM] | -4.27% [at 6.55 µM] |
| Cc1c(C2=CCN(C(=O)N(C)C(C)C)CC2)nnn1-c1cccnc1F | inactive | inactive | inactive |  |  |  |
| COc1ccncc1C(=O)NC(=O)Nc1ccc(-c2ccccc2)c(C(F)(F)F)c1 | inactive | inactive | inactive |  |  |  |
| CCC(C)C(=O)OC1C(C)C2(O)C(C=C(CO)CC3(O)C(=O)C(C)=CC32)C2C(C)(C)C12OC(=O)C(C)C (stereo unspecified) | inactive | inactive | inactive |  |  |  |
| COc1ccccc1C(=O)Nc1cccc(NC(=O)c2cccc(C)c2)c1 | inactive | inactive | inactive |  |  |  |
| C/C=C(\C)C(=O)O[C@@H]1[C@@H](C)[C@]2(O)[C@@H]3C=C(C)C(=O)[C@H]3CC(CO)=C[C@H]2C2C(C)(C)[C@@]21OC(=O)C(C)CC (stereo partly specified) | inactive | inactive | inactive |  |  |  |
| Fc1ccc2c(CCNCc3cccc(OCC(F)(F)C(F)F)c3)c[nH]c2c1 | inactive | inactive | inactive |  |  |  |
| C=CCC1=C[C@]2(OC)[C@H](C)[C@@H](c3ccc4c(c3)OCO4)O[C@]2(OC)CC1=O | inactive | inactive | inactive |  |  |  |
| O=C(O)c1cc(N(Cc2ccc(C3CCCCC3)cc2)C(=O)c2ccc(Oc3ccccc3)cc2)ccc1O | inactive | inactive | inactive |  |  |  |
| C=C1C(=O)O[C@H]2C1CCC(C)=C1C(=O)C=C(C)[C@@]12O (stereo partly specified) | inactive | inactive | inactive |  |  |  |
| Cc1nc(NC(=O)N2CCC[C@H]2C(N)=O)sc1-c1ccnc(C(C)(C)C(F)(F)F)c1 | 12.6 µM (active) | inactive | inactive |  |  |  |
| CC(=O)N[C@H]1[C@H](O[C@H]2CC[C@@]3(C)C(CC[C@]4(C)C3CC=C3C5CC(C)(C)CC[C@]5(C(=O)O)C(O)C[C@]34C)C2(C)C)O[C@H](CO[C@@H]2O[C@H](C)[C@H](O)[C@H](O)[C@H]2O[C@@H]2OC[C@@H](O)[C@H](O)[C@H]2O)[C@@H](O)[C@@H]1O (stereo partly specified) |  |  |  | -11.9% [at 11.6 µM] | -0.865% [at 11.6 µM] | -1.59% [at 11.6 µM] |
| CCC/C=C/C(=O)O[C@H]1CC(C)(C)CC2[C@@]13[C@H](O)C[C@]1(C)[C@@]2(CCC2[C@@]4(C)CC[C@H](O[C@@H]5O[C@H](C(=O)O)[C@@H](O)[C@H](O[C@@H]6O[C@H](CO)[C@H](O)[C@H](O)[C@H]6O[C@@H]6O[C@@H](C)[C@H](O)[C@@H](O)[C@H]6O[C@@H]6OC[C@](O)(CO)[C@H]6O)[C@H]5O[C@@H]5O[C@H](CO)[C@H](O)[C@H](O)[C@H]5O)C(C)(C)C4CC[C@]21C)O[C@H]3O (stereo partly specified) |  |  |  | -3.55% [at 6.55 µM] | -24.3% [at 6.55 µM] | 7.77% [at 6.55 µM] |
| C#CCCCn1cc(-c2cccc3c2N[C@H](C)CC(=O)N3)cn1 | inactive | inactive | inactive |  |  |  |
| CC1(C=O)CCCC2(C)C1CCC13CC(CO)C(CCC12)C3 (stereo unspecified) | inactive | inactive | inactive |  |  |  |
